The text below walks through data of ChEMBL document CHEMBL4513216, “Probing the Open Global Health Chemical Diversity Library for Multistage-Active Starting Points for Next-Generation Antimalarials” (ACS Infect Dis, 2020).

Screen size: about 68,000 compounds; about 2,700 (4%) showed an effect of 50% or more. This is one part of a sample in which strong results are shown more often than they occur.

The assay concerns Plasmodium berghei. As to the kind of experiment: Screen against P. berghei liver stage (PbLuc), transformed with Luciferase, at 2uM. It is filed as functional, HepG2. The settings on record: tested at 2 uM.
With `CN1[C@@H](C(=O)NCC2CC2)C[C@H]2CN(Cc3cccc(C#N)c3)C[C@H]21`, the INHIBITION was 36.99%.

As for `c1ccc(-c2nc(CN3CCOC(Cn4cccn4)C3)co2)cc1` (centres undefined), the INHIBITION amounted to 62.13%.

On to `O=C(C1CC1)N1CC2(CCNCC2)C1`, for which the INHIBITION stood at 60.6%.

As for `Cc1nnc(N2CCCC(CS(N)(=O)=O)C2)c(C#N)c1C` (centres undefined), the INHIBITION amounted to 57.79%.

As for `Cn1c(C(F)(F)F)nn(CCNC(=O)Nc2ccccc2Cl)c1=O`, the INHIBITION was 64.74%.

Turning to `Cc1ncc(CNCCO)c2cc(C(=O)c3ccc(Br)cc3)oc12`, the INHIBITION is on record as 29.19%.

In the case of `FC(F)(F)Oc1ccc(-c2c[nH]c([C@@H]3COCCN3)n2)cc1`, the INHIBITION is 12.28%.

Consider `CN(Cc1nnc(C2CC2)n1C)C1CCN(CCc2ccccc2)C1` (centres undefined), for which the INHIBITION was determined as -11.31%.

Regarding `COc1ccc(NC(=O)Cc2c(C)nn(C)c2C)cc1F`, the INHIBITION came to 18.15%.

`COCC(NC1CCSCC1)c1ccnn1C` (centres undefined): the INHIBITION was 27.55%.

On to `CC(C)Oc1cccc(C(O)CNC(=O)CCc2ccncc2)c1` (centres undefined), for which the INHIBITION is given as -32.28%.

Regarding `Cn1c(N)nnc1SCc1ccc(Cl)cc1Br`, the INHIBITION is on record as 45.82%.

Consider `Cc1cnn(CC2CN(Cc3cccnc3)CCO2)c1` (centres undefined), for which the INHIBITION was 41.76%.

As to `CC(C)c1nccn1C(C)C(=O)NC1CCN(S(C)(=O)=O)CC1` (centres undefined), the INHIBITION is 8.13%.

For `O=C(Cc1cccs1)N1C[C@H]2CC[C@@H](C1)N(Cc1ccccn1)C2=O`, the INHIBITION stood at 14.63%.

On to `Cc1cnc(C)c(N2CCCC(CO)(Cc3cccc(Cl)c3)C2)n1` (centres undefined), for which the INHIBITION is 8.14%.

Turning to `Cc1n[nH]c(C)c1NC(=O)CN1CCc2c(nc(C3CC3)n2C)C1`, the INHIBITION is on record as 47.57%.

For the compound `Cc1ccc(C(=O)N2CCC3(CCN(Cc4ccccn4)C3=O)C2)cn1` (centres undefined), the INHIBITION amounted to 17.64%.

Turning to `Cc1cn2c(n1)C(CNCC1=Cc3cc(Cl)ccc3OC1)CCC2` (centres undefined), the INHIBITION is 9.21%.

For `Cc1ccc([C@]2(O)CC[C@H]3CN(Cc4ccncc4)C[C@H]32)nc1`, the INHIBITION is reported as 51.35%.

`COc1ccc(C(=O)N(Cc2cnn(C)c2)C(C)C)cc1Br`: the INHIBITION was 9.36%.

For the compound `CN(C)CCNC(=O)c1noc2c1CN(C(=O)N(C)C)CC2`, the INHIBITION worked out at 59.76%.

As to `CC(C)c1noc(CS(=O)(=O)CC(=O)NCCOc2ccccc2)n1`, the INHIBITION is recorded as -38.35%.

For the compound `Cc1noc(CC2CCN(C(=O)C(c3ccccc3C)N(C)C)CC2)n1` (centres undefined), the INHIBITION was determined as 37%.

In the case of `O=C(c1cccnc1)N1CCOC(c2ccc(-c3cncnc3)cn2)C1` (centres undefined), the INHIBITION is reported as -6.04%.

Turning to `CCOC(=O)NC(CNC(=O)c1ccccn1)CC(C)C` (centres undefined), the INHIBITION was determined as -15.54%.

As for `CN(Cc1cccnc1)C[C@@H]1OC[C@H]2CN(C(=O)C3CC3)CC[C@H]21`, the INHIBITION is listed as 20.21%.

`O=C1CSC(c2ccc(Cl)cc2Cl)c2c(n(C3CCOCC3)[nH]c2=O)N1` (centres undefined): the INHIBITION was 5.47%.

With `COc1ccc(C2(C(=O)N3C[C@@H](C(=O)O)[C@H](C(C)C)C3)CC2)cc1`, the INHIBITION turned out to be 17.2%.

Take `CCc1nnc(Nc2cccc(C3CCN(C)CC3)n2)s1`: the INHIBITION is listed as 7.64%.

For the compound `CC(C(=O)N1CCN(c2ccc(F)cc2)CC1)n1ccnc1` (centres undefined), the INHIBITION is -20.89%.

As for `Cc1noc(C)c1CN1C(=O)[C@@H]2CC[C@H]1CN(C(=O)c1cscn1)C2`, the INHIBITION was determined as -13.89%.

Turning to `COc1ccc(S(=O)(=O)NCCn2cnc(C)cc2=O)cc1C`, the INHIBITION was 11.94%.

Turning to `NCc1ccc(Oc2ccc(F)c(F)c2)cc1C(F)(F)F`, the INHIBITION is listed as 30.1%.

Consider `COc1cn(-c2ccccc2)nc1C(=O)NCCN1CCCC(C)C1` (centres undefined), for which the INHIBITION amounted to 66.2%.

As to `O=C(Cc1ccc2c(c1)OCCO2)N1CCCC(n2cncn2)C1` (centres undefined), the INHIBITION was -7.15%.

In the case of `Cc1nnc(CN2CCOC(c3ccc(Cl)c(Cl)c3)C2)o1` (centres undefined), the INHIBITION is reported as 38.67%.

In the case of `Cc1cc(NC(=O)CNC2CCCN(c3cccnn3)C2)on1` (centres undefined), the INHIBITION is -3.06%.

Consider `CC(CNC(=O)c1cc(Cl)ccc1F)N1CCCC1` (centres undefined), for which the INHIBITION was 50.94%.

On to `Cc1ccccc1[C@@H]1CN(C(=O)c2ccc3[nH]nnc3c2)C[C@H]1C(=O)O`, for which the INHIBITION is -45.64%.

Turning to `O=c1[nH][nH]c2cn(-c3ccccc3)c(=O)n12`, the INHIBITION is -73.41%.

Turning to `CC(C)c1n[nH]c(C2CN(CCCS(C)(=O)=O)CCO2)n1` (centres undefined), the INHIBITION is 69.11%.

In the case of `COCC(NC(=O)NCc1sccc1C)c1ccco1` (centres undefined), the INHIBITION was -6.4%.

Consider `CCN(C)S(=O)(=O)N1C[C@H]2CC[C@@H](C1)N(Cc1cscn1)C2=O`, for which the INHIBITION is reported as 48.21%.

Consider `CNC(=O)C1CN(C(=O)Cc2ccc(OC)cc2)Cc2cn(C)nc21` (centres undefined), for which the INHIBITION is listed as 1.75%.

`CO[C@@H]1CCN(S(=O)(=O)c2cn(C)cn2)[C@H]1Cc1ccccc1`: the INHIBITION is 4.38%.

For `CCS(=O)(=O)N1CCN(c2cc(-n3cnc(C)c3C)nc(C)n2)CC1`, the INHIBITION is recorded as 61.28%.

Regarding `COCC(C)NC(=O)CCCn1cnc2ccccc2c1=O` (centres undefined), the INHIBITION amounted to 51.36%.

Take `COc1cc(C)c(NC(=O)CCn2cccc2)cc1OC`: the INHIBITION is 30.42%.

As to `Cc1ccc(C(=O)N2CC(C(N)=O)O[C@H](C)C2)c(F)c1` (some centres undefined), the INHIBITION is -41.96%.

With `COCCc1noc(CN(C)c2cc(C)ncn2)n1`, the INHIBITION was 41.63%.

Consider `COCCNC(=O)Cn1c(-c2cccc(F)c2)nc(C)c(CCO)c1=O`, for which the INHIBITION is listed as -4.75%.

Take `CCOCC1CN(Cc2cnn(C)c2)Cc2nn(C)cc21` (centres undefined): the INHIBITION worked out at 19.44%.

With `CCn1cc(CN2CCCN(C(=O)c3cccn3C)CC2)cn1`, the INHIBITION is listed as 19.18%.
